Calls of active or inactive are those of the source.
Experiments:
[1] = E. coli DRC41 culture turbidity changes, primary screen, E. coli filamentation inducer project, strain DRC41, OD650, 48 h (AID 1152);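 note: E. coli MC1000 strain DRC41 lacking acrAB efflux pump and sulA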; conditions: E. coli DRC41 (acrAB sulA), higher = more signal, called active from +8 up or from −8 down
[2] = small-molecule binders of probe aLefty1, primary screen, biochemical, small-molecule microarray, 635/667 nm fluorescence (AID 1153); conditions: higher = more signal;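 note: score merges spot fluorescence with signal-to-noise ratio from the scanned slide images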
[3] = PSAC antagonists in infected red cells, primary screen, cell-based, P. falciparum Indochina, OD700, 1 h (AID 1154); conditions: P. falciparum Indochina infected RBC osmotic lysis, higher = more signal, called active from +8 up or from −8 down
[4] = PSAC antagonists in infected red cells, primary screen, cell-based, P. falciparum Indochina, OD700, 2 h (AID 1155);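 note: lysis reports solute entry through the parasite surface anion channel PSAC; channel blockers reduce lysis of infected cells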; conditions: P. falciparum Indochina infected erythrocytes, osmotic lysis OD700; higher = more signal, called active from +8 up or from −8 down
[5] = osmotic lysis modulators in infected erythrocytes, primary screen, PSAC antagonist project, cell-based, P. falciparum Indochina, OD700, 3 h (AID 1156); conditions: higher = more signal, called active from +8 up or from −8 down
[6] = PSAC antagonists in infected red cells, primary screen, cell-based, P. falciparum Indochina, OD700, 18 h (AID 1157); conditions: P. falciparum Indochina infected erythrocytes, osmotic lysis OD700, 18 h; higher = more signal, called active from +8 up or from −8 down
[7] = modulators of S6 phosphorylation in cells, primary screen, cell-based, A549, cytoblot, luminescence, serum-stimulated (AID 1158); conditions: A549 phospho-S6 cytoblot, 5 h, higher = more signal;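 note: serum-stimulated A549 lung adenocarcinoma cells; signal is phosphorylated S6 detected by cytoblot immunostaining with HRP secondary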
[8] = molecular target: NADPH oxidase 2 (Homo sapiens) (UniProt P04839); experiment: NOX2-dependent H2O2 signal modulators, primary screen, NOX inhibitor project, cell-based, HEK293-NOX2, PMA-stimulated, Amplex Red fluorescence (AID 1159); conditions: 45 min, higher = more signal, called active from +8 up or from −8 down; note: test concentration not given here
Chain of NADPH oxidase 2 (Homo sapiens) (P04839 whole entry, looked up): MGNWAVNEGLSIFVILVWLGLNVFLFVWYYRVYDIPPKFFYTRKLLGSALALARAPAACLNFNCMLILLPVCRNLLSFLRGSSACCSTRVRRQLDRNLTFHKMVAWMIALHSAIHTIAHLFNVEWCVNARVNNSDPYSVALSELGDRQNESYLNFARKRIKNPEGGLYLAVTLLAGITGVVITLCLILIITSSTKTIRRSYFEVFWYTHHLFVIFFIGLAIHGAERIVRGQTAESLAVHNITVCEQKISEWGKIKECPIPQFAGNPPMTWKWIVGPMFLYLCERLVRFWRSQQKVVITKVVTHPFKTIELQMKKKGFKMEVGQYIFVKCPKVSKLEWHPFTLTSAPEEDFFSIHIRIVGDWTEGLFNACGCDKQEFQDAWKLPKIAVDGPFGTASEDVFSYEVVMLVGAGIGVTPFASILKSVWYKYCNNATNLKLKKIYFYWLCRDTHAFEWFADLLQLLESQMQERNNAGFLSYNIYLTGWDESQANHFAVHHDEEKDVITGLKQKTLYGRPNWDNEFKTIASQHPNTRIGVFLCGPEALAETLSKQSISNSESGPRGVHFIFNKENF

[9] = molecular target: NADPH oxidase 4 (Homo sapiens) (UniProt Q9NPH5); experiment: NOX4-dependent H2O2 signal modulators, primary screen, NOX inhibitor project, cell-based, HEK293-NOX4, tetracycline-induced, Amplex Red fluorescence (AID 1160); conditions: 45 min, higher = more signal, called active from +8 up or from −8 down
Chain of NADPH oxidase 4 (Homo sapiens) (Q9NPH5 whole entry, looked up): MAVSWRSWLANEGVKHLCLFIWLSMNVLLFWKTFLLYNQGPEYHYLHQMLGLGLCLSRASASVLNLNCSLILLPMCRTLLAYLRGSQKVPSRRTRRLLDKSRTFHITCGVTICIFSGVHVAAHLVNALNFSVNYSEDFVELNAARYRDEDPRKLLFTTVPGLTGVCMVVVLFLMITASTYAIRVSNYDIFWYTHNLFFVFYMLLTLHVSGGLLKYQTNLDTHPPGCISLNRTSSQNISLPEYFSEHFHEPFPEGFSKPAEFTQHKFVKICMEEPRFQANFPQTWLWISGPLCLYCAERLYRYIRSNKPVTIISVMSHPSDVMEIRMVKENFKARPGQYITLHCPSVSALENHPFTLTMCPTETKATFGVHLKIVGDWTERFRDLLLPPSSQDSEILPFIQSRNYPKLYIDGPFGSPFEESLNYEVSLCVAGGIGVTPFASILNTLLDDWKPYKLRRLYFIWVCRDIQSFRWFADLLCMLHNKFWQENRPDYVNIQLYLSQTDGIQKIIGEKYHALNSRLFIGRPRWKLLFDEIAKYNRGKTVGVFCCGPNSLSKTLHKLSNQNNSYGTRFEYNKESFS

[10] = molecular target: NADPH oxidase 5 (Homo sapiens) (UniProt Q96PH1); experiment: NOX5-dependent H2O2 signal modulators, primary screen, NOX inhibitor project, cell-based, HEK293-NOX5, Amplex Red fluorescence (AID 1161); conditions: HEK293-NOX5, ionomycin, 45 min, higher = more signal
Chain of NADPH oxidase 5 (Homo sapiens) (Q96PH1 whole entry, looked up): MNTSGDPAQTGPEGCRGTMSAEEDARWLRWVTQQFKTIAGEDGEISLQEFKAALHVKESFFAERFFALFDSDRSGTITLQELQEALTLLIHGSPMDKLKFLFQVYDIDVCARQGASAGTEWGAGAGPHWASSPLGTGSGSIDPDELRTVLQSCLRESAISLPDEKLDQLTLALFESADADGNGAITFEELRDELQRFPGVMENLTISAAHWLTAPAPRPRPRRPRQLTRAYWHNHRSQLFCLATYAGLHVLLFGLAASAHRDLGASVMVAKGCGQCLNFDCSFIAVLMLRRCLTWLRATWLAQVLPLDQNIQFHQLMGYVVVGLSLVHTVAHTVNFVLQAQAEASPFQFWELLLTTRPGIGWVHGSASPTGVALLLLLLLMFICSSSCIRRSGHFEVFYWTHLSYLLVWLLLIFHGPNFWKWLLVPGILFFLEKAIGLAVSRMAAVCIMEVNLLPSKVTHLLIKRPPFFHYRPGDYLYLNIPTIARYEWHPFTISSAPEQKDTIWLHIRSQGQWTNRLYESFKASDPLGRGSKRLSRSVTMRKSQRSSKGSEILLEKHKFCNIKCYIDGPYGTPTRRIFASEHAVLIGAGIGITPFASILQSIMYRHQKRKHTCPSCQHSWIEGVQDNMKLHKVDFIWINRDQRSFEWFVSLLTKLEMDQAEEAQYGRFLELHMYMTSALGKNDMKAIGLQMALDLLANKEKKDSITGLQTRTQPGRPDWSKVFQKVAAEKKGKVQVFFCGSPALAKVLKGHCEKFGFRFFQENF

Compound | z-score [1] | composite z-score [2] | z-score [3] | z-score [4] | z-score [5] | z-score [6] | z-score [7] | z-score [8] | z-score [9] | z-score [10]
O=C1NC(=O)C2C1C=CC(C(O)c1ccc(-c3ccccc3)s1)N2Nc1ccc(Cl)cc1Cl (stereo not given) | -2.23 (inactive) | -0.141 | 2.29 (inactive) | 1.58 (inactive) | -0.666 (inactive) | 1.07 (inactive) | -1.09 | 0.964 (inactive) | -3.15 (inactive) | -0.664
[N-]=[N+]=Nc1ccccc1C[C@@]1(C(=O)N2CCCCC2)N=C(c2ccc(OCCCO)cc2)O[C@@H]1c1ccccc1 | 2.42 (inactive) | 0.0227 | 26.6 (active) | 18.4 (active) | 2.78 (inactive) | 2.31 (inactive) | 0.159 | -0.0547 (inactive) | 0.951 (inactive) | -1.31
CC(C)[C@@H](C(=O)O)n1cc(C2(O)CCCCC2)nn1 | -0.0464 (inactive) | -0.188 | -0.477 (inactive) | -0.436 (inactive) | -2.15 (inactive) | -0.89 (inactive) | 0.0556 | -1.09 (inactive) | -0.176 (inactive) | -0.658
COc1ccc(NC(=O)O[C@H]2[C@H](OC(=O)c3cc4ccccc4[nH]3)[C@@H](OC(=O)c3cc4ccccc4[nH]3)[C@@H](OC)O[C@@H]2CO)cc1 | 0.799 (inactive) | -0.0529 | 2.35 (inactive) | -0.529 (inactive) | 0.52 (inactive) | -0.955 (inactive) | 1.22 | -3.65 (inactive) | -1.18 (inactive) | -4.46
COc1ccc(C(O)C2C=CC3C(=O)N(C)C(=O)C3N2NC(=O)OC(C)(C)C)c2ccccc12 (stereo not given) | -1.17 (inactive) | 0.445 | 1.9 (inactive) | 1.09 (inactive) | 0.0084 (inactive) | 1.2 (inactive) | -1.16 | -0.674 (inactive) | -1.92 (inactive) | 0.384
C=CCOC(=O)[C@H]1[C@@H]2C(=O)O[C@@H](c3ccccc3)[C@@H](c3ccccc3)N2[C@@H](c2ccc(OCCOC(=O)[C@H]3C[C@H]4C(=O)N[C@@H](CCCCN(C)C)C(=O)N4[C@H]3c3cccc(OCCO)c3)cc2)[C@]12C(=O)Nc1ccc(I)cc12 | -1.61 (inactive) | -0.156 | -1.87 (inactive) | 0.381 (inactive) | -0.0437 (inactive) | 0.375 (inactive) | -0.529 | 2.18 (inactive) | 1.01 (inactive) | 1.06
C=C(CCCC)/C(=C/C[C@@H](OC(C)=O)c1cccc(OCCO)c1)c1cnc2ccccc2c1 | 0.776 (inactive) | 0.201 | 23.6 (active) | 6.35 (inactive) | 2.48 (inactive) | 1.51 (inactive) | 0.237 | -2.25 (inactive) | -0.934 (inactive) | -2.22
[N-]=[N+]=Nc1ccccc1C[C@]1(C(=O)NCc2ccccc2)N=C(c2ccc(OCCCO)cc2)O[C@H]1c1ccccc1N=[N+]=[N-] | -0.107 (inactive) | -0.353 | 28.1 (active) | 28.7 (active) | 2.76 (inactive) | 5.76 (inactive) | 0.096 | -1.87 (inactive) | 0.483 (inactive) | -0.32
CO[C@H]1O[C@H](CO)[C@@H](OC(=O)Nc2ccc(Oc3ccccc3)cc2)[C@H](OC(=O)Nc2ccc3c(c2)OCO3)[C@@H]1OC(=O)Nc1ccc2c(c1)OCO2 | 0.599 (inactive) | 0.0751 | 12.3 (active) | 2.93 (inactive) | 0.403 (inactive) | 1.7 (inactive) | 0.377 | 1.24 (inactive) | -0.397 (inactive) | -0.967
CO[C@H]1O[C@H](CO)[C@@H](OC(=O)Nc2ccccc2-c2ccccc2)[C@H](OC(=O)Nc2ccccc2-c2ccccc2)[C@@H]1OC(=O)Nc1ccccc1-c1ccccc1 | 1.23 (inactive) | 0.407 | 1.79 (inactive) | 1.44 (inactive) | 0.552 (inactive) | 0.938 (inactive) | -0.296 | 2.02 (inactive) | 0.114 (inactive) | -0.114
COc1cc2c(cc1OC)CN(C(=O)[C@H]1[C@@H]3C(=O)O[C@@H](c4ccccc4)[C@@H](c4ccccc4)N3[C@@H](c3ccccc3OCCO)[C@]13C(=O)Nc1ccc(C#CCCO)cc13)CC2 | -0.667 (inactive) | 0.112 | 3.11 (inactive) | 1.89 (inactive) | 1.89 (inactive) | 0.835 (inactive) | -0.482 | 1.44 (inactive) | 1.26 (inactive) | 0.819
CC(=O)NCCCC[C@@H]1NC(=O)[C@H]2C[C@@H](C(=O)O)[C@@H](c3ccc(O)cc3)N2C1=O | -0.73 (inactive) | 0.249 | 2.25 (inactive) | 2.24 (inactive) | -0.368 (inactive) | 0.912 (inactive) | -1.14 | 1.61 (inactive) | 0.625 (inactive) | 1.64
CC1CC/C=C\[C@H]2OC34C=CCN(c5ccc6ccccc6c5)C(=O)[C@H]3N(CCO)C(=O)[C@@H]4C2C(=O)O1 (stereo not given in full) | -0.0648 (inactive) | 0.552 | 3.56 (inactive) | 0.531 (inactive) | 0.15 (inactive) | 0.357 (inactive) | 0.21 | 1.43 (inactive) | 1.04 (inactive) | 2.4
COCCOC(=O)N1C(=O)[C@@]2(c3ccccc31)[C@H](C(=O)N1CCc3cc(OC)c(OC)cc3C1)[C@H]1C(=O)O[C@H](c3ccccc3)[C@H](c3ccccc3)N1[C@@H]2c1ccc(O)cc1 | 3.04 (inactive) | -0.0186 | 0.927 (inactive) | -0.751 (inactive) | -0.965 (inactive) | -1.93 (inactive) | 2.38 | 0.571 (inactive) | 0.549 (inactive) | 1.2
C=CC[C@]1(C(=O)NCc2ccccc2)N=C(c2ccc(OCCCO)cc2)O[C@H]1c1ccccc1CN=[N+]=[N-] | -1.21 (inactive) | 0.0556 | 19.7 (active) | 2.93 (inactive) | 3.16 (inactive) | 0.986 (inactive) | -0.387 | -0.302 (inactive) | 0.617 (inactive) | -0.656
COCC(=C=CC[C@H](O)c1ccccc1OCCO)CCO | 0.0257 (inactive) | -0.206 | 2.69 (inactive) | -0.0718 (inactive) | -0.107 (inactive) | 0.0371 (inactive) | -0.509 | 0.281 (inactive) | 0.263 (inactive) | -0.397
COc1cc(OC)c(C(O)C2C=CC3C(=O)NC(=O)C3N2Nc2ccccn2)cc1Br (stereo not given) | -0.718 (inactive) | -0.172 | 1.54 (inactive) | 0.783 (inactive) | 0.332 (inactive) | 0.876 (inactive) | -0.732 | -0.0691 (inactive) | -2.81 (inactive) | -2.05
COc1ccc(C(O)C2C=CC3C(=O)N(C)C(=O)C3N2N(c2ccccc2)c2ccccc2)c2ccccc12 (stereo not given) | -1.24 (inactive) | 0.407 | 1.24 (inactive) | 1.4 (inactive) | 0.39 (inactive) | 1.32 (inactive) | -1.19 | -0.549 (inactive) | -0.247 (inactive) | -0.716
COC(=O)[C@@]1(Cc2ccccc2)[C@H]2c3cc(C(=O)N(C)C)n(Cc4ccc(OC)c(OC)c4)c3C[C@H]2CN1C(=O)c1ccccc1 | -1.95 (inactive) | 0.211 | 3.81 (inactive) | 1.2 (inactive) | 0.688 (inactive) | 1.11 (inactive) | -0.399 | -0.415 (inactive) | -0.865 (inactive) | -0.0397
COc1ccc([Si](C)(C)[C@H]2[C@H](CCn3cc([C@H](O)c4ccccc4)nn3)O[C@@]3(C(=O)N(C)c4ccccc43)[C@@H]2C)cc1 | 0.294 (inactive) | 0.573 | 5.08 (inactive) | 1.5 (inactive) | 0.56 (inactive) | 0.866 (inactive) | 0.334 | -0.0243 (inactive) | 0.0296 (inactive) | -1.24
[N-]=[N+]=NCc1ccccc1[C@@H]1OC(c2ccc(OCCCO)cc2)=N[C@]1(CCS(=O)(=O)c1ccccc1)C(N)=O | 1.06 (inactive) | 0.428 | 26.4 (active) | 14.7 (active) | 0.618 (inactive) | 1.75 (inactive) | -0.353 | -0.282 (inactive) | 1.13 (inactive) | 2.23
CS(=O)(=O)CCOC(=O)C1=CC(CCCO)=CC(C2CC2)N(Cc2cc3c(cc2Br)OCO3)C=C1C(=O)OCCS(C)(=O)=O (stereo not given) | 0.307 (inactive) | 0.131 | 3.83 (inactive) | 1.02 (inactive) | 0.106 (inactive) | 0.504 (inactive) | 0.404 | -1.56 (inactive) | -0.0814 (inactive) | -1.11
COc1ccc([C@H]2C[C@H]3C(I)=C[C@@H]2C(=O)[C@]32CO2)cc1 | 0.794 (inactive) | -0.28 | 0.524 (inactive) | 0.0528 (inactive) | 0.255 (inactive) | -0.0393 (inactive) | 0.759 | -0.546 (inactive) | -0.298 (inactive) | -0.974
C#CCNCc1ccccc1 | -0.131 (inactive) | -0.235 | 0.229 (inactive) | 0.876 (inactive) | -0.116 (inactive) | 0.409 (inactive) | -0.255 | -12.1 (active) | -0.493 (inactive) | 0.615
COC(=O)[C@@]1(Cc2ccc(OC)cc2)[C@H]2c3cc(C(=O)N4CCCC4)n(CCCNc4ncc(C(F)(F)F)cc4Cl)c3C[C@H]2CN1C(=O)c1ccccc1 | -1.46 (inactive) | 0.982 | 10.1 (active) | 1.37 (inactive) | 2.15 (inactive) | 1.13 (inactive) | -0.0195 | 0.128 (inactive) | 0.577 (inactive) | 1.65
COC(=O)C[C@H]1O[C@@H](CCc2ccccc2)[C@@H](C)[C@@H]1[Si](C)(C)c1ccc(OC)cc1 | -0.95 (inactive) | -0.188 | 2.54 (inactive) | 0.719 (inactive) | -0.0062 (inactive) | -0.0887 (inactive) | 0.0216 | 1.34 (inactive) | -0.0337 (inactive) | -2.06
